From PubChem BioAssay AID720519 (National Center for Advancing Translational Sciences (NCATS), 2013)
Results filed as inconclusive are left out. The source made the active and inactive calls. The call rests on the fitted dose curve; in most records, active means well fitted activation curve with a large enough effect; inconclusive means small, poorly fitted or top-dose-only effect; inactive means flat fitted curve, though single readings scatter.

Assay: qHTS for Inhibitors of Cell Surface uPA Generation: Confirmatory Assay for Cherry-picked Compounds; further: 0% is about no effect
Conditions: cell surface uPA activity generation, qHTS confirmation; series mostly up to 115 µM; inhibition: at the top concentration
How it was run: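 RAW 264.7 cells at 4000/well, incubated overnight, then treated with compounds. After 24 h at 37 C, viability was read by ATPlite luminescence. An increase in signal indicates blocked uPA-dependent LF entry.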

inhibition, inactive:
CSCC[C@H](NC(=O)[C@H](Cc1ccccc1)n1c(=O)[nH]c2ccccc2c1=O)C(=O)N1CCC[C@@H]1C(=O)O -0.387%
COCCN(C(=O)c1ccccc1OC)c1nnc(C)s1 -2.79%
Fc1cccc(Cl)c1CSc1ccc(-c2cccnc2)nn1 -2.62%
COCCCN1CC23C=CC(O2)C(C(=O)O)C3C1=O (centres undefined) -1.65%
Cc1ccc(S(=O)(=O)N2CCOCC2)cc1C(=O)OC1CCOC1=O (centres undefined) -2.34%
Cc1ccnc(N2CCN(C(=O)CSc3nc4ccccc4nc3N3CCC(C)CC3)CC2)c1 -3.35%
CCC1(CC)NC(=O)N(CC(=O)OCC(=O)c2cc(C)c(C)cc2C)C1=O -1.52%
O=C(Nc1cccc(-c2nn[nH]n2)c1)c1ccc(Cl)s1 -2.78%
COc1ccc(S(=O)(=O)c2c(O)c3ccc(C(=O)Nc4ccccc4)cc3[nH]c2=O)cc1 -2.77%
O=C(COc1cccc2ccccc12)NNC(=O)c1cnccn1 -2.03%
CCc1nccn1CCC(=O)N1CCc2c([nH]c3ccccc23)C1CC(C)C (centres undefined) -0.754%
CCOC(=O)C1=C(C)N(Cc2ccccc2)C(=O)NC1c1ccc(OC)cc1 (centres undefined) -1.56%
Cc1c(NC(=O)C(C)OC(=O)CCC2CCCC2)c(=O)n(-c2ccccc2)n1C (centres undefined) 0.008%
CS(=O)(=O)Nc1cccc(C2=NN(S(=O)(=O)c3ccccc3)C(c3ccco3)C2)c1 (centres undefined) -1.68%
Cc1cc(C)nc(NC(=O)CSc2nccc(C)n2)n1 -3.03%
CCC(=O)Nc1nc(-c2cc([N+](=O)[O-])cs2)cs1 -0.373%
COc1ccccc1NC(=O)Cn1ncc2c1-c1ccccc1OC2 -1.12%
COc1ccc(Nc2nc(-c3ccccc3)c(C(=O)Nc3cccnc3)s2)cc1 8.15%
C=CCOC(=O)C1=C[C@H](c2ccc(C(F)(F)F)cc2)[C@@H](CCCO)[C@H](OCC)O1 -3.55%
CC1(C)CC(=O)C=C(c2ccc3ccccc3c2)C1 -0.951%
Cc1ccc(-c2cc(C(=O)NCC3CCCO3)no2)cc1 (centres undefined) -3.36%
Cc1ccc(S(=O)(=O)N(C)c2ccc(OC(=O)c3ccc(=O)[nH]c3)cc2)cc1 -1.78%
COc1ccc(C(CNC(=O)C(C)Oc2ccc(Br)cc2)N2CCCC2)cc1 (centres undefined) -3.28%
CCCCCN(C(=O)CCC(=O)OCCOc1cccc(Cl)c1)c1c(N)n(CCCC)c(=O)[nH]c1=O -1.16%
CC1CCCN(C(=O)c2ccc(-c3ccccc3Cl)o2)C1 (centres undefined) -3.9%
O=[N+]([O-])c1cccc(-c2noc(-c3cccs3)n2)c1 4.61%
Fc1ccc(CNc2ccccn2)cc1 -1.78%
CCC1(C)NC(=O)N(CC(=O)Nc2sc3c(c2C(N)=O)CCC3)C1=O (centres undefined) 7.12%
CCOC(=O)C1CCN(C(=O)COC(=O)c2c(C)c(CC)nc3ccccc23)CC1 -3.11%
NC(=O)C1CCN(C(=O)c2cccc3ccccc23)CC1 0.572%
O=C(Nc1ccnn1C1CCN(CCCC2CCCC2)CC1)c1ccccc1 -3.29%
CCN(CC)CCCNC(=O)c1cn(C)c(=O)c2c1c1ccccc1n2C 5.19%
O=C(NNC(=O)c1cccc(-n2cccc2)c1)c1ccc(F)cc1 -1.92%
O=C1CCCC/C1=C\Nc1ccc(S(=O)(=O)Nc2cnc3ccccc3n2)cc1 -1.58%
CCOC(=O)N1CCN(C(=O)c2ccc3c(c2)sc2nc(-c4ccc(OC)cc4)cn23)CC1 -1.97%
CN(CCC#N)C(=S)Nc1ccc(Oc2ccccc2)cc1 -1.16%
Cc1ccc(C)c(S(=O)(=O)Nc2ccccc2C(=O)Nc2cc(C)on2)c1 -2.99%
CCn1c(=O)cc(C(=O)OC)sc1=Nc1ccc(F)c(F)c1 -3.55%
O=C(N/N=C/c1cccnc1)c1ccccc1[N+](=O)[O-] -3.09%
